Results filed as inconclusive are left out. Where a call stands in place of a potency, no number is given. Calls of active or inactive are those of the source. Calls come from the whole dose curve; as a rule, active = well fitted activation curve with a large enough effect in the main read-out, with a control signal flat (not every such curve was filed as active); inconclusive = small, poorly fitted or top-dose-only effect, or effect the other way, or a change in a side signal; inactive = flat fitted curve, though single readings scatter.
target: 3',5'-cyclic-AMP phosphodiesterase 4B (Homo sapiens) (UniProt Q07343); assay: qHTS Assay for Inhibitors of PDE-IV (AID 607); conditions: HEK293 ACTOne CNG channel cells, membrane potential fluorescence; series mostly up to 22.9 µM; activation (PDE inhibition): at the top concentration
Sequence (Q07343 whole entry, looked up): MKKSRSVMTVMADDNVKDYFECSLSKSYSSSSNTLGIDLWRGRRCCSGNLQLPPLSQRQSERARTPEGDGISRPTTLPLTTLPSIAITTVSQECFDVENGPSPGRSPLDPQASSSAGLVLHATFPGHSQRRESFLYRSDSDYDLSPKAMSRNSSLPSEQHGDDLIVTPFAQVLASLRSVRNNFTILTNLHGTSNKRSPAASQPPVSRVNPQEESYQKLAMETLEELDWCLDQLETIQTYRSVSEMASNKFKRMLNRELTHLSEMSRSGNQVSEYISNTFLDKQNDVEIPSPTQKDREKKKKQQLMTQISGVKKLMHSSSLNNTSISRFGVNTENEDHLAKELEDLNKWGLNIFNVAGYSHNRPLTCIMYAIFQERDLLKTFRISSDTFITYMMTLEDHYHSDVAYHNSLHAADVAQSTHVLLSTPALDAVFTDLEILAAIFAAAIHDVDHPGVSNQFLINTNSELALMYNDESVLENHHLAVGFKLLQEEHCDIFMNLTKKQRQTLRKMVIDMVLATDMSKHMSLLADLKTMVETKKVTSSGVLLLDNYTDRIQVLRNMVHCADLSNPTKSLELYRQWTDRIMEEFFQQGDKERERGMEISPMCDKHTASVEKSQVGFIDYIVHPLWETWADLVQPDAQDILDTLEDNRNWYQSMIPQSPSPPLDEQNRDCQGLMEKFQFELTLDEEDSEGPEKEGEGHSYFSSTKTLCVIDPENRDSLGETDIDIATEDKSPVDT
Method in brief: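 Live HEK293 cells with a modified cyclic nucleotide-gated (CNG) channel report intracellular cAMP via membrane-potential dye fluorescence (ex 535/em 590 nm). Endogenous PDE-IV was targeted. Compounds were tested at up to 22.9 uM final; RO 20-1724 100 uM served as control.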

SMILES	activation (PDE inhibition)	Potency
Cc1nc2c([nH]1)c(=O)n(C)c(=O)n2Cc1ccco1	17.8% (inactive)	
CCN1CCc2nc(N)oc2CC1	-4.03% (inactive)	
Cc1ccc(S(=O)(=O)NC(=O)NN2CCCCCC2)cc1		inactive
CC[N+](C)(C)c1cccc(O)c1		inactive
CCN(CC)CCNC(=O)c1ccc(NC(C)=O)cc1	-3.08% (inactive)	
CCCC(C(=O)OCCN(CC)CC)(c1ccccc1)c1ccccc1	24.6% (inactive)	
CCC(=O)c1ccc2c(c1)N(CCCN(C)C)c1ccccc1S2	4.42% (inactive)	
Brc1c(NC2=NCCN2)ccc2nccnc12	18.1% (inactive)	
COc1ccc([C@@H]2Sc3ccccc3N(CCN(C)C)C(=O)[C@@H]2OC(C)=O)cc1	17% (inactive)	
Cc1scc2c1N(C(=O)CN1CCN(C)CC1)c1ccccc1NC2=O		inactive
CN(C)CCCN1c2ccccc2Sc2ccccc21		inactive
CC(=O)Oc1cc(C(C)C)c(OCCN(C)C)cc1C		inactive
CSc1ccc(C(=O)c2[nH]c(=O)[nH]c2C)cc1	-20.4% (inactive)	
CCN(CC)CCOCCOC(=O)C1(c2ccccc2)CCCC1		inactive
COC(=O)[C@@H](N)Cc1ccc(O)c(O)c1	-12.4% (inactive)	
O=C(O)CP(=O)(O)O		inactive
CCCCNc1ccc(C(=O)OCCN(C)C)cc1		inactive
CN(C)CCCN1c2ccccc2Sc2ccc(C(F)(F)F)cc21		inactive
O=C(CCNNC(=O)c1ccncc1)NCc1ccccc1		inactive

Source: PubChem BioAssay (NCATS)
